Most compounds without a hit are left out; they make up all but 3% or so of the library.
FBA Mtb inh: Mtb fructose-bisphosphate aldolase inhibition; P9WQA3; purified M. tuberculosis FBA, fluorescence read-out; inhibition, % at 1 µM; hit rate 2.3% among 360,000;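 note: 0% = vehicle and 100% = reference inhibitor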
GDH-TPI counter-1: GDH-TPI coupled enzyme inhibition counter-screen. GDH-TPI coupled enzyme counterscreen, NADH absorbance. inhibition, % at 4.8 µM. hit rate 1.2% among 360,000; in the data active = inhibition above about 30%;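 note: 0% = DMSO wells and 100% = wells lacking the enzyme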
Mtb BioA inh: inhibitors of Mycobacterium tuberculosis BioA enzyme | purified M. tuberculosis BioA enzyme, plate reader | inhibition, % at 9.99 µM | hit rate 0.096% among 360,000; in the data active = inhibition above about 40%
Rv3671c inh: Rv3671c (M. tuberculosis) protease inhibition | P9WHR9 | inhibition, % at 5.96 µM | hit rate 0.048% among 320,000 | AID 2606; in the data active = inhibition above about 38%;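 note: extracellular domain of Rv3671c used as enzyme; 0% = enzyme with DMSO and 100% = no enzyme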
Target sequence (P9WHR9 whole entry, looked up, the tested form may be a part): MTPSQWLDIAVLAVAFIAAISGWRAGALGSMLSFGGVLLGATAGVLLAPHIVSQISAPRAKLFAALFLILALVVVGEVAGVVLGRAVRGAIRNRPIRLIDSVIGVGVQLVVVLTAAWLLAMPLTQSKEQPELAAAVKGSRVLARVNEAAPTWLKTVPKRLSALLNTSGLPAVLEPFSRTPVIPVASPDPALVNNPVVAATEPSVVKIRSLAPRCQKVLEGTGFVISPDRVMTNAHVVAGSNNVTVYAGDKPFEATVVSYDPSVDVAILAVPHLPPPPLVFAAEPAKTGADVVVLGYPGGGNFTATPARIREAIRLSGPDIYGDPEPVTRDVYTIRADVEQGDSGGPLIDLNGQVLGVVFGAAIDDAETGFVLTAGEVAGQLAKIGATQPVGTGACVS
FadD28 FP inh: M. tuberculosis FadD28 bisubstrate binding inhibition | inhibition, % at 12.5 µM | AID 588549 | FadD28 bisubstrate probe binding, fluorescence polarization | hit rate 0.22% among 360,000; in the data active = inhibition above about 8.5%, passing the limit was not always enough
Mtb FBA inh conf: confirmation of M. tuberculosis fructose-bisphosphate aldolase inhibitors; shares compounds with FBA Mtb inh; purified M. tuberculosis FBA, fluorescence read-out; inhibition, % at 1 µM; hit rate 78% among 5,600;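 note: 0% = vehicle wells and 100% = reference inhibitor wells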
GDH-TPI counter-2: inhibits GDH-TPI coupling enzymes, flagging Mtb FBA hits. shares compounds with FBA Mtb inh. GDH-TPI coupled enzyme counterscreen, fluorescence. inhibition, % at 1 µM. hit rate 81% among 5,600. AID 652141; in the data active = inhibition above about 10%
GDH-TPI DR: counter-screen for M. tuberculosis FBA inhibitors: GDH-TPI dose response. shares compounds with FBA Mtb inh. GDH-TPI coupled enzyme assay, fluorescence, artifact counterscreen. IC50, µM. hit rate 79% among 170; call rule not given here
* = called active by the depositor. Cut-off read from the data, not from the text of the source, unless noted: active = inhibition above about 27%; inactive = the rest.

What do the screens show for `CCOc1c2ccc(C(=O)NC3CCCc4ccccc43)cc2nn1C` (stereo unspecified)?
FBA Mtb inh: 59.3*; GDH-TPI counter-1: 4.8; Mtb BioA inh: 0.4; Rv3671c inh: -9.0; FadD28 FP inh: -4.0; Mtb FBA inh conf: 30.1*; GDH-TPI counter-2: 21.9*

What do the screens show for `Nc1c(C(=O)NCC2CCCO2)c2nc3ccccc3nc2n1/N=C/c1ccncc1` (stereo unspecified)?
FBA Mtb inh: 1.2; GDH-TPI counter-1: 1.3; FadD28 FP inh: -5.6

How did COc1ccc(-n2cc(CN3CCCC3)c(-c3cccc(F)c3)n2)cc1 do in these assays?
FBA Mtb inh: 22.5; GDH-TPI counter-1: 1.3; Rv3671c inh: 6.4; FadD28 FP inh: -2.9

Results for CCOC(=O)c1sc2nc(C)nc(NCCc3ccc(S(N)(=O)=O)cc3)c2c1C ?
FBA Mtb inh: 35.5*; GDH-TPI counter-1: 4.2; Mtb BioA inh: -1.1; Rv3671c inh: -1.7; Mtb FBA inh conf: 95.6*; GDH-TPI counter-2: 77.9*

What do the screens show for `CN(C)C(=O)C[C@H]1CC[C@@H]2[C@H](COC[C@@H](O)CN2Cc2ccc(C(F)(F)F)cc2)O1`?
Mtb BioA inh: 2.5

What do the screens show for `COc1ccccc1C1Nc2ccccc2NC2=C1C(=O)CC(C)(C)C2` (stereo unspecified)?
FBA Mtb inh: -2.1; GDH-TPI counter-1: 26.5; Mtb BioA inh: -1.3; Rv3671c inh: 6.0; FadD28 FP inh: -2.5

How did COc1ccc(-c2cc(-c3ccco3)[nH]c(=O)c2C#N)cc1OC do in these assays?
FBA Mtb inh: 49.3*; GDH-TPI counter-1: 27.9; Mtb BioA inh: -12.5; Rv3671c inh: -0.9; FadD28 FP inh: 5.4; Mtb FBA inh conf: 44.2*; GDH-TPI counter-2: 35.8*

Results for CN(C)/C=N/c1nc2nccc(-c3cccc(Cl)c3)n2n1 ?
FBA Mtb inh: 34.1*; GDH-TPI counter-1: 0.6; Rv3671c inh: 6.6; FadD28 FP inh: -3.7; Mtb FBA inh conf: 10.5; GDH-TPI counter-2: -5.1; GDH-TPI DR: 2.18*

What do the screens show for `COCC(C)OC(=O)c1c(N)n(CC(C)C)c2nc3ccccc3nc12` (stereo unspecified)?
FBA Mtb inh: 99.4*; GDH-TPI counter-1: 9.4; Mtb BioA inh: -1.1; Rv3671c inh: -0.5; FadD28 FP inh: -1.1; Mtb FBA inh conf: 3.7; GDH-TPI counter-2: 2.6

Results for COC(=O)C[C@@H]1C=C[C@@H](NS(=O)(=O)c2ccc(OC)cc2)[C@H](CO)O1 ?
Mtb BioA inh: -0.8

What do the screens show for `CCOC(=O)CN(c1ccccn1)S(=O)(=O)c1ccccc1`?
FBA Mtb inh: 35.1*; GDH-TPI counter-1: 8.0; Mtb BioA inh: 0.9; Rv3671c inh: 0.8; FadD28 FP inh: -2.6; Mtb FBA inh conf: -1.8; GDH-TPI counter-2: -4.7

What do the screens show for `O=C(CN1CCOCC1)NCC[C@@H]1CC[C@H](NC(=O)c2ccccc2F)[C@H](CO)O1`?
Mtb BioA inh: 3.2

Results for CC(=O)Nc1ccc2nc(NC(=O)COc3ccccc3C)sc2c1 ?
FBA Mtb inh: 2.2; GDH-TPI counter-1: -3.8; Mtb BioA inh: -0.5; Rv3671c inh: -18.5; FadD28 FP inh: -2.5

How did Cc1c(/C=N/NC(=O)CNc2ccccc2)c2ccccn2c1C(=O)c1ccc(Cl)cc1 do in these assays?
FBA Mtb inh: 4.2; GDH-TPI counter-1: 19.6; Mtb BioA inh: -1.5; Rv3671c inh: -1.1; FadD28 FP inh: -1.8

How did CCC(=O)N1[C@H](CO)[C@@H](c2ccccc2)[C@@H]1CN(CC)C(=O)c1cccc(F)c1 do in these assays?
Mtb BioA inh: 4.8

What do the screens show for `CCN(CC)c1ccc2c(C)c(CO)c(=O)oc2c1`?
FBA Mtb inh: 49.4*; GDH-TPI counter-1: 8.0; Rv3671c inh: -13.7; FadD28 FP inh: -0.3; Mtb FBA inh conf: active; GDH-TPI counter-2: active

Results for Cc1ccc(S(=O)(=O)c2c(N)n(Cc3ccco3)c3nc4ccccc4nc23)cc1 ?
FBA Mtb inh: 81.9*; GDH-TPI counter-1: 30.6*; Mtb BioA inh: -6.8; Rv3671c inh: -28.2; FadD28 FP inh: -1.9; Mtb FBA inh conf: 38.6*; GDH-TPI counter-2: 29.8*

How did COc1ccccc1/C=N/Nc1nc(C)cc(=O)[nH]1 do in these assays?
FBA Mtb inh: -0.5; GDH-TPI counter-1: 25.9; Mtb BioA inh: -1.1; FadD28 FP inh: -1.2

Results for O=C(N/N=C/c1cn(Cc2ccccc2)c2ccccc12)c1ccncc1 ?
FBA Mtb inh: -2.7; GDH-TPI counter-1: 23.7; Mtb BioA inh: 1.6; Rv3671c inh: -2.8; FadD28 FP inh: 1.2

Screens from PubChem.
